Screens: PubChem, National Center for Advancing Translational Sciences (NCATS)
Rows were chosen to be rich in hits. Some 6.2% of all compounds tested hit in one or more screens of this group.
HT1080 IDH1KD tx – toxicity to HT-1080 IDH1 knockdown cells (counter line); actives 2% (n = 360,000); Potency, µM (doses to about 46.1 µM), without a hit: top-dose activity, negative = toxicity, most hits filed as cytotoxic; HT-1080 IDH1 knockdown viability, ATP luminescence, 48 h; AID 686971;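 further: 0% = DMSO wells and -100% = cell-free medium wells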
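Using the IDH1-knockdown HT-1080 line run in the same batch and compound series as the NT line, viability after 48 h at 37 °C was determined by CellTiter-Glo luminescence and expressed as % activity.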
KB-3-1 tox – kills parental KB-3-1 adenocarcinoma cells; AID 1347075; actives 1.4% (n = 400,000); Potency, µM (doses to about 46.1 µM), usual class: cytotoxic; KB-3-1 viability, CellTiter-Glo ATP luminescence, 72 h; further: on the % scale 0 is the no-effect control and ±100 the full control effect; nearly all actives have a fitted effect of over 60% in size
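Cells are dispensed, compounds pinned in, plates held at 37 °C for 72 h, then CellTiter-Glo is added and luminescence read after 10 minutes. Cell line: parental KB-3-1 in phenol-red-free DMEM, 10% FBS.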
KB-V1 cytotox – KB-V1 MDR subline cytotoxicity; KB-V1 MDR cells viability, CellTiter-Glo, 72 h; Potency, µM (series often up to 46.1 µM), usual class: cytotoxic; actives 3.4% (n = 400,000); further: on the % scale 0 is the no-effect control and ±100 the full control effect; nearly all actives have a fitted effect of over 60% in size
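qHTS viability screen in drug-selected KB-V1 MDR cells: 72 h compound treatment at 37 degrees C, ATP luminescence end point.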
ATXN viability – viability counter-screen for ATXN expression inhibitors. S2 cells (HEK-293 line with an ATXN2-luciferase reporter) viability, CellTiter-Fluor protease fluorescence, 24 h. actives 0.49% (n = 400,000). Potency, µM (highest dose often 56.7 µM), most hits filed as cytotoxic; further: nearly all actives have a fitted effect of over 40% in size
ATXN2 expr inh – reduces ATXN2 reporter expression in HEK-293 cells. Potency, µM (titrated, usually from 57 µM), for inactives: top-dose activity change, negative = inhibition, usual class: inhibitors. HEK-293 ATXN2-luciferase reporter, luminescence, 24 h. actives 0.72% (n = 360,000); further: on the % scale 0 is the no-effect control and ±100 the full control effect; nearly all actives have a fitted effect of over 55% in size
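qHTS (up to 57 uM final) was run with 24 h compound exposure of reporter cells at 37 °C. Each well was multiplexed: SteadyGlo luminescence measured ATXN2-luciferase expression after a fluorogenic Gly-Phe-AFC viability readout (25 uM final).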
HT1080-NT tox – kills 2HG-producing HT-1080-NT fibrosarcoma cells | HT-1080-NT fibrosarcoma viability, CellTiter-Glo ATP luminescence, 48 h | Potency, µM (doses to about 46.1 µM), for inactives: at the highest dose activity, negative = less viability, usual class: cytotoxic | actives 1.6% (n = 360,000);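 further: NT is the 2HG producing partner of a matched IDH1 knockdown line; 0% = DMSO-treated cells and -100% = media-only wells without cells; nearly all actives have a fitted effect of over 55% in size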
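HT-1080-NT; 750 cells/well; 5% FBS RPMI; 48 h compound, 37 degrees C; CellTiter-Glo luminescence; curve fitting and curve-class assignment.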
An asterisk follows results filed as active; i = inactive; ? = inconclusive; . = no result given. The call rests on the fitted dose curve; in most records, active means well fitted curve in the direction sought with a large enough effect; inconclusive means small, poorly fitted or top-dose-only effect, or another doubt; inactive means no such curve, though single readings can be large; an effect the other way counts as inactive or inconclusive. Potency means the concentration at half of the fitted maximal effect.

SMILES | HT1080 IDH1KD tx | KB-3-1 tox | KB-V1 cytotox | ATXN viability | ATXN2 expr inh | HT1080-NT tox
CCOC(=O)CN(C(=O)CNC(=O)c1cccs1)C(C(=O)NC1CCCCC1)c1cccs1 (stereo not given) | 1% | i | 21µM* | ? | 3% | 17%
O=C(Nc1cc(Cl)cc2c1-c1ccc(Cl)cc1C2O)C(Cl)Cl (stereo not given) | -26% | ? | 18µM* | i | -38% | -12%
CC(Sc1nc2ccccc2s1)C(=O)NC1CCCc2ccccc21 (stereo not given) | -1% | i | 21µM* | i | -14% | -3%
CC1CC(C)CN(CCCNC(=O)c2cc3c(s2)-c2ccccc2OC3)C1 (stereo not given) | 18µM* | ? | i | ? | 25µM* | 18µM*
O=c1c2ccccc2nc(/C=C/c2ccc([N+](=O)[O-])cc2)n1CCCO | -11% | ? | 21µM* | i | 2% | 1%
Cc1ccc(Nc2c(-c3ccc(C)o3)nc3cccc(C)n23)cc1 | -22% | i | i | ? | ? | -16%
Cc1onc(-c2c(Cl)cccc2Cl)c1C(=O)Cl | . | . | . | i | 6% | .
O=C(NCc1ccccc1Cl)c1ccccc1CCc1ccccc1 | -10% | i | i | i | . | -9%
COc1ccc2c(Sc3ccccc3)c(C(=O)N3CCC(C)CC3)[nH]c2c1 | . | i | i | . | ? | .
CC1(C)CC2(C)OC2C2(C1)N=NC(=Nc1ccccc1)O2 (stereo not given) | ? | ? | i | 22µM* | -18% | 9.2µM*
Cc1ccc(CN2CCC(c3cc(-c4ccc(Cl)cc4)n[nH]3)CC2)cc1 | ? | ? | ? | ? | 20µM* | 0%
CCn1nnc2c(N3CCCC3)ncnc21 | 16% | . | . | . | . | 5%
Cc1cc(C)nc(Nc2nc(C(N)Cc3ccc(F)cc3)cs2)n1 (stereo not given) | 13µM* | ? | ? | ? | -24% | ?
Cc1ccc(OCC(=O)N2N=C(C(F)(F)F)CC2(O)C(C)(C)C)cc1C (stereo not given) | -24% | i | 18µM* | ? | ? | -20%
Cc1ccc(C)c(OCC(O)CN2CCc3ccccc3C2)c1C (stereo not given) | 9.2µM* | i | i | ? | ? | ?
COc1ccc(CCNC(=O)c2cc(C(=O)c3cc(Cl)ccc3O)cn(CCc3ccc(OC)cc3)c2=O)cc1 | 0% | i | 2.6µM* | i | -4% | -11%
O=[N+]([O-])c1ccc(/C=N/N/C(=N/c2ccccn2)c2ccccn2)cc1 | 10µM* | i | ? | ? | 6% | ?
COc1cc(=O)n2c(c1C(=O)NC(C)c1ccco1)CCN(CC=C(C)C)CC2 (stereo not given) | . | . | . | i | . | .
O=C(C[n+]1c(Cl)ccc2ccccc21)c1ccc2ccccc2c1 | . | ? | i | . | . | .
C[C@@H](NCCc1ccc(O)cc1)[C@@H](O)c1ccc(O)cc1 | 5% | ? | i | i | 4% | 16%
CCCC(=O)Nc1nc2c(s1)CC(C(C)(C)C)CC2 (stereo not given) | . | i | i | i | 57% | .
O=C(Nc1ccc2ccccc2c1)Nc1nnc(-c2ccccc2)s1 | . | i | i | . | . | .
